Results filed as inconclusive are left out. Values without a mark were called inactive. Calls follow the shape of the dose curve; as a rule, active = well fitted inhibition curve with a large enough effect; inconclusive = small, poorly fitted or top-dose-only effect; inactive = no such curve, though single readings can be large or run the other way.
Assay: Primary qHTS for inhibitors of La Crosse Virus (LACV) - induced cell death in SH-SY5Y cells (AID 1508616);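 also: top concentration of the series differs between compounds; 0% = infected DMSO wells and 100% = uninfected DMSO wells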
Details: SH-SY5Y LACV cytopathicity rescue, ATP luminescence, 6 d; series mostly up to 4.29 µM; activity change: at the top concentration
Source text: Assay Provider: Karin Peterson Ph.D.
National Institute of Allergy and Infection Diseases, National Institute of Health
La Crosse Virus (LACV) is a California serogroup mosquito-borne arbovirus, family Peribunyaviridae, which is an endemic pathogen in North America and can induce a rare, life-threatening neurological disease in children. LACV was first isolated in the early 1960s, from a summer "rural encephalitis" case in La Crosse, Wisconsin, USA. Since then, LACV encephalitis cases have been found in more than twenty states, with most cases in the Mississippi and Ohio River basins. The life cycle of LACV is maintained between the vector, the eastern tree-hole mosquito Aedes triseriatus, and vertebrate hosts including eastern gray squirrels (Sciurus carolinensis) and chipmunks (Tamiasstriatus grinseus). […] Most LACV infections in humans are asymptomatic or induce mild clinical symptoms of fever, headache, lethargy and vomiting. However, in some cases LACV can cause severe neuroinvasive disease, including encephalitis, meningitis, and meningoencephalitis, requiring hospitalization. To date, there is neither a licensed vaccine nor a Food and Drug Administration (FDA) approved antiviral therapy available to prevent or treat LACV encephalitis. The primary treatment for viral encephalitis is palliative care due to the lack of therapeutics. In the current study, we conducted a screen of 4,096 FDA approved and bioactive small molecules against LACV, by screening for rescue of LACV-induced cell death in SH-SY5Y cells.
LACV-induced cytopathicity assay
SEQUENCE No. (1,2, 3, etc.); […] (e.g., Cells, Incubation, Reagent, etc.); VALUE and DESCRIPTION.
1. Reagent; 2 uL; Cell solution.
3. Compounds; 23nL; Compound library
4. Reagent; 12 uL; LACV virus
6. Reagent; 24 uL; ATPLite (PerkinElmer)
7. Time; 5 min; Room temperature
8. Detection; Luminescence; View
NOTES (numbers refer to sequence above)
1. Seed 6000 SH-SY5Y cells (ATCC CRL-2266) in 2 microL/well media (DMEM/F12 10% FBS, 1x L-Glutamine, 1x Pyruvate, 1x NEAA, 1x Pen/Strep) in 384-well assay plates (tissue culture treated, white, solid bottom).
2. Incubate at 37 degrees C with 5% CO2 for 24 hr.
3. Dispense 23 nL/well compounds in DMSO via pin transfer.
4. Dispense 12 microL/well of LACV (LACV/human/1978) in media at 0.01 MOI.
5. Incubate at for 6 days at 37C 5% CO2
6. Dispense 24 microL/well of ATPLite 1step Luminescence assay system (PerkinElmer).
7. Incubate for 5 min at room temperature.
8. Read luminescence signal (Viewlux plate reader, PerkinElmer). Data was normalized with DMSO control wells containing LACV as 0%, and DMSO control wells without virus as 100%.

First: NS(=O)(=O)c1ccc(C(=O)O)cc1
Second: NCc1ccc(S(N)(=O)=O)cc1
The “activity change” value of the first is higher: -2.36% for the first, -4.22% for the second.

First: Nc1ncnc(Nc2ccccc2)n1
Second: c1ccc2[nH]ccc2c1
The “activity change” value of the first is lower: -14.4% for the first, 13.2% for the second.

First: CC(=O)NS(=O)(=O)c1ccc(N)cc1
Second: CCc1nnc(NS(=O)(=O)c2ccc(N)cc2)s1
The “activity change” value of the first is lower: -5.57% for the first, -3.63% for the second.

First: CC(=O)OCC(COC(C)=O)OC(C)=O
Second: NC(=O)N[C@@H](CCC(=O)O)C(=O)O
The “activity change” value of the first is higher: 30.8% for the first, 9.71% for the second.

Going from CCC(C)(CN(C)C)OC(=O)c1ccccc1 (stereo not given) to CC(C)CCOC(=O)c1ccc(N(C)C)cc1, the “activity change” value rises from -2.55% to 6.64%.

First: Cc1ccc(C(C)C)c(O)c1
Second: CCN(CC)C(=O)c1cccc(C)c1
The “activity change” value of the first is lower: -6.71% for the first, 3.07% for the second.

Compared with CC(C)(C)NCC(O)COc1cccc2c1CCC(=O)N2 (stereo not given), C/C=C/C(=O)N(CC)c1ccccc1C is lower in “activity change” value: 0.0839% for the first, -11.7% for the second.

Going from O=C(NCC(O)CO)c1c(I)c(C(=O)NCC(O)CO)c(I)c(N(CCO)C(=O)CO)c1I (stereo not given) to COCC(=O)Nc1c(I)c(C(=O)NCC(O)CO)c(I)c(C(=O)N(C)CC(O)CO)c1I (stereo not given), the “activity change” value rises from 0.53% to 1.49%.

Going from C[C@@H](c1ncncc1F)C(O)(Cn1cncn1)c1ccc(F)cc1F (stereo not given in full) to CC(CN(C)C)C(C)(O)Cc1ccc(Cl)cc1 (stereo not given), the “activity change” value rises from -12% to -3.88%.

First: CC(=O)OCC(=O)[C@@]1(O)CC[C@H]2[C@@H]3CCC4=CC(=O)C=C[C@]4(C)[C@@]3(F)[C@@H](O)C[C@@]21C
Second: CC1(C)S[C@@H]2[C@H](NC(=O)C(C(=O)O)c3ccccc3)C(=O)N2[C@H]1C(=O)O (stereo not given in full)
The “activity change” value of the first is lower: 4.61% for the first, 12.4% for the second.

Going from Cc1ccsc1C(=CCCN1CCC[C@@H](C(=O)O)C1)c1sccc1C to C=CCN1C[C@H](C(=O)N(CCCN(C)C)C(=O)NCC)C[C@@H]2c3cccc4[nH]cc(c34)C[C@H]21, the “activity change” value rises from -15.5% to 13.1%.

First: C[N+](C)(C)CC(O)CC(=O)[O-] (stereo not given)
Second: O=C(O)CCC(=O)O
The “activity change” value of the first is higher: 7.76% for the first, 6.27% for the second.

Going from NNc1nnc(NN)c2ccccc12 to Cc1cccc(Nc2ccccc2C(=O)O)c1C, the “activity change” value falls from -2.68% to -3.96%.

First: Cc1cc(=O)[nH]c(=S)[nH]1
Second: CNc1c2c(nn1C)CCCC2
The “activity change” value of the first is higher: 1.39% for the first, -4.86% for the second.

First: CC[N+](C)(CC)CCOC(=O)C1c2ccccc2Oc2ccccc21
Second: C[N+]1(C)CCCC(OC(=O)C(O)(c2ccccc2)c2ccccc2)C1 (stereo not given)
The “activity change” value of the first is higher: 19.9% for the first, -3.28% for the second.

Going from COc1ccc(C(=O)N2CCN(CC(=O)N3CCOCC3)CC2)cc1 to Cc1ccc(S(=O)(=O)NC(=O)NC2CCCCCCC2)cc1, the “activity change” value falls from 11.6% to -14.8%.

First: CN[C@@H]1[C@@H](O)[C@@H](O[C@@H]2[C@H](O)[C@H](O[C@H]3OC(CN)=CC[C@H]3N)[C@@H](N)C[C@H]2N)OCC1(C)O (stereo not given in full)
Second: O[C@@H]1CO[C@H]2[C@@H]1OC[C@@H]2O
The “activity change” value of the first is higher: 22.4% for the first, -6.24% for the second.

First: CCN(CC)CCc1nc(-c2ccccc2)no1
Second: C[n+]1ccccc1/C=N/O
The “activity change” value of the first is higher: 4.76% for the first, -2.89% for the second.

Compared with CC(C)=CCC[C@@](C)(O)[C@H]1CC=C(C)CC1, Cc1ccc(S(=O)(=O)NC(=O)NC2CCCCC2)cc1 is higher in “activity change” value: 7.63% for the first, 50.9% for the second.

With FC(F)(F)C(Cl)Br (stereo not given) the “activity change” value was 8.85%.

Work on N[C@@H](Cc1ccc(O)cc1)C(=O)O yielded an activity change of 20.5% [at 0.858 µM].

Reference: PubChem BioAssay (NCATS)
